# Data from PubChem BioAssay (NCATS).
# “And” between values parts separate entries of the source, which are not always exact repeats. Equal entries are not always repeated. Records with an inconclusive call do not appear. A structure can be active in one record and inactive in another. The source made the active and inactive calls. The call rests on the fitted dose curve; in most records, active means well fitted curve in the direction sought with a large enough effect; inconclusive means small, poorly fitted or top-dose-only effect, or another doubt; inactive means no such curve, though single readings can be large; an effect the other way counts as inactive or inconclusive.
# Assays:
# [1] = Primary qHTS for inhibitors of nuclear receptor binding SET domain protein 2 (NSD2) in an RCH-ACV wild type WT cells (2C) (AID 1645877); further: potency means the concentration at half of the fitted maximal effect; nearly all actives have a fitted effect of over 70% in size
# [2] = biological target: Rap guanine nucleotide exchange factor 3 (Homo sapiens) (UniProt O95398); assay: Confirmatory qHTS for antagonist of cAMP-regulated guanine nucleotide exchange factor 3 (EPAC1) (AID 1645880);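 further: plate controls were DMSO only for no effect and full effect of the ATA control for full effect; nearly all actives have a fitted effect of over 55% in size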
# Procedure, shortened: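 Nucleotide exchange uses 100 nM EPAC1, 250 nM RAP1B-BODIPY-GDP and 50 uM GDP, with compounds in a concentration-titration series. After 5 min at room temperature, fluorescence (480 nm ex/540 nm em) is read every 5 min for 30 min. Data are normalized to control ATA and DMSO.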
# [3] = biological target: Rap guanine nucleotide exchange factor 3 (Homo sapiens) (UniProt O95398); assay: Confirmatory qHTS for agonist of cAMP-regulated guanine nucleotide exchange factor 3 (EPAC1) (AID 1645881);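 further: EPAC1 catalysed release of BODIPY-GDP from Rap1B seen as fluorescence loss; 100% = effect of cAMP agonist control; nearly all actives have a fitted effect of over 75% in size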
# [4] = biological target: Rap guanine nucleotide exchange factor 4 (Homo sapiens) (UniProt Q8WZA2); assay: Confirmatory qHTS for agonist of cAMP-regulated guanine nucleotide exchange factor 4 (EPAC2) (AID 1645884);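 further: nucleotide exchange releases bodipy-GDP from Rap1 and this lowers its fluorescence; on the % scale 0 is the no-effect control and ±100 the full control effect; nearly all actives have a fitted effect of over 65% in size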
# [5] = biological target: Rap guanine nucleotide exchange factor 4 (Homo sapiens) (UniProt Q8WZA2); assay: Confirmatory qHTS for antagonist of cAMP-regulated guanine nucleotide exchange factor 4 (EPAC2) (AID 1645885); further: nearly all actives have a fitted effect of over 25% in size; further: potency means the concentration at half of the fitted maximal effect; on activity change, negative = inhibition: on the % scale 0 is the no-effect control and ±100 the full control effect
# [6] = Primary qHTS for inhibitors of nuclear receptor binding SET domain protein 2 (NSD2) in an isogenic RCH-ACV NSD2 p.E1099K mutant (9B) (AID 1645876); further: nearly all actives have a fitted effect of over 70% in size; further: potency means the concentration at half of the fitted maximal effect
# [7] = biological target: Catechol O-methyltransferase (Homo sapiens) (UniProt P21964); assay: Confirmatory Screen for Target Class Profiling of Small Molecule Inhibitors of Methyltransferases (AID 1745852); settings: MTase-Glo luminescence, SAH detection, recombinant enzyme; measured here: COMT max response; stronger effect = lower value; on activity change, negative = inhibition: on the % scale 0 is the no-effect control and ±100 the full control effect
# [8] = biological target: Guanidinoacetate N-methyltransferase (Homo sapiens) (UniProt Q14353); assay: as above; settings: MTase-Glo luminescence, SAH detection, recombinant enzyme; at 57.3 µM (top of the series)
# Rap guanine nucleotide exchange factor 4 (Homo sapiens), sequence (Q8WZA2 whole entry, looked up, the tested form may be a part): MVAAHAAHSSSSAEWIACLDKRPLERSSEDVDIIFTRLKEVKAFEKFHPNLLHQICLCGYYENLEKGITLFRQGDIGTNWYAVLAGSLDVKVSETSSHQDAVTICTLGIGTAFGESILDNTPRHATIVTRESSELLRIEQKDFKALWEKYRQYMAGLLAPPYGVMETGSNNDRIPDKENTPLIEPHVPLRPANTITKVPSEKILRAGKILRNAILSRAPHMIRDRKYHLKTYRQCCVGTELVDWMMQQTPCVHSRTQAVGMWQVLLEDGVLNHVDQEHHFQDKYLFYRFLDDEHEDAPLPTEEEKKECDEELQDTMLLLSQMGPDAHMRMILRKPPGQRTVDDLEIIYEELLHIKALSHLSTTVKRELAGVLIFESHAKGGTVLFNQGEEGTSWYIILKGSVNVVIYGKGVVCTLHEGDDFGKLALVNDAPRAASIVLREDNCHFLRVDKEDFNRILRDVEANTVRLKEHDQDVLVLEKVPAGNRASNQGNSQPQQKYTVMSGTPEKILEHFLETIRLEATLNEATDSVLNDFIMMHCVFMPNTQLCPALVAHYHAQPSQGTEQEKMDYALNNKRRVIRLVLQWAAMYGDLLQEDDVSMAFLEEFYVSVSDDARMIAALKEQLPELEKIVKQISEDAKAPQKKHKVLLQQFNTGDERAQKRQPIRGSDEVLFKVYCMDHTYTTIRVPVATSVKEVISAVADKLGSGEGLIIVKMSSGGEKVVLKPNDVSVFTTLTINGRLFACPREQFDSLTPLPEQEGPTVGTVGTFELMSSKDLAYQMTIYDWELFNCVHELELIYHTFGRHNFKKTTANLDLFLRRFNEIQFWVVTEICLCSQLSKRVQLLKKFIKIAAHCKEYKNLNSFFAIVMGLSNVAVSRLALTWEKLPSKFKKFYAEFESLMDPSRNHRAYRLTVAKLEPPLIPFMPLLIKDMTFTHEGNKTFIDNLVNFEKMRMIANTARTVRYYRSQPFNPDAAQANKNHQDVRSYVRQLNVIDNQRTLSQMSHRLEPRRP
# Rap guanine nucleotide exchange factor 3 (Homo sapiens), sequence (O95398 whole entry, looked up): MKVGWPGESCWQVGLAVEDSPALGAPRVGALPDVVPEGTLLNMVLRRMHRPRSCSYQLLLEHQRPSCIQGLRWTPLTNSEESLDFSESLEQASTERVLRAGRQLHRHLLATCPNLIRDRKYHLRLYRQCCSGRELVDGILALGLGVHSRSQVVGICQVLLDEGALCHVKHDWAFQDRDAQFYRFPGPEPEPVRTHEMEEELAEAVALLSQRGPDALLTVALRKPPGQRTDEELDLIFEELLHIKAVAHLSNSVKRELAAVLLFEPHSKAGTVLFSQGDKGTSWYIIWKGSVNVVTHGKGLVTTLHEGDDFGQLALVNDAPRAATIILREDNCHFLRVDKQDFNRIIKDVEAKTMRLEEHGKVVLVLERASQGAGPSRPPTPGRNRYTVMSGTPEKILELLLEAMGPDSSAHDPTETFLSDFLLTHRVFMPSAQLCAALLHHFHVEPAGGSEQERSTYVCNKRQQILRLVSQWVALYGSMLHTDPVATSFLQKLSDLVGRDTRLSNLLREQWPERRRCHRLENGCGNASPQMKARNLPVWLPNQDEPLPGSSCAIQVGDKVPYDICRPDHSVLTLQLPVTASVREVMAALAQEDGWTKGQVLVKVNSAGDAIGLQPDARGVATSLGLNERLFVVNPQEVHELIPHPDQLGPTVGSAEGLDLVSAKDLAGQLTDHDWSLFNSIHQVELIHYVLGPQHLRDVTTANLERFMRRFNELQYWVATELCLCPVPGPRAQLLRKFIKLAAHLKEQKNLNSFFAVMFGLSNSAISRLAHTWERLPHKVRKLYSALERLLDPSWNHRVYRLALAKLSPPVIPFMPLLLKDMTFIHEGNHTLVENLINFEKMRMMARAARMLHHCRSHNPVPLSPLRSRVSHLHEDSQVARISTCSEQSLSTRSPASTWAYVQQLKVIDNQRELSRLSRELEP
# Catechol O-methyltransferase (Homo sapiens), sequence (P21964 whole entry, looked up): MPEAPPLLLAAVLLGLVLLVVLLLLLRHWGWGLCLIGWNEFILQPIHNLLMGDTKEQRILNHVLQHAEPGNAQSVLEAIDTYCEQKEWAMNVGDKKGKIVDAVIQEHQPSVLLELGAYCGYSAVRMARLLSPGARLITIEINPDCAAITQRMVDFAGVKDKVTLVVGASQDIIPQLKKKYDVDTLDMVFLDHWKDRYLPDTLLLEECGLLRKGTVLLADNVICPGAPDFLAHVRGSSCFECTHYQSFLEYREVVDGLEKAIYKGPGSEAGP
compound,measurement,setting,value
C#C[C@]1(OC(C)=O)CC[C@H]2[C@@H]3CCC4=C[C@@H](OC(C)=O)CC[C@@H]4[C@H]3CC[C@@]21C,Potency,[1],18.8 µM (active)
same,Potency,[2],inactive
same,outcome,[3],inactive
same,Potency,[4],inactive
same,Potency,[5],inactive
C[C@]12C=CC(=O)C=C1[C@@H](F)C[C@@H]1[C@@H]2[C@@H](O)C[C@@]2(C)[C@H]1CC[C@]2(O)C(=O)CO,Potency,[1],0.0422 µM (active)
C#C[C@]1(O)CC[C@H]2[C@@H]3CCC4=CC(=O)CC[C@@H]4[C@H]3CC[C@@]21C,Potency,[1],26.6 µM (active)
CC(=O)Oc1ccc(C(c2ccc(OC(C)=O)cc2)c2ccccn2)cc1,Potency,[6],inactive
same,Potency,[2],inactive
same,outcome,[3],inactive
same,Potency,[4],inactive
same,Potency,[5],inactive and 44.1 µM (active)
O=C1OC(c2ccc(O)cc2)(c2ccc(O)cc2)c2ccccc21,Potency,[2],inactive
same,outcome,[3],inactive
same,Potency,[4],inactive
same,Potency,[5],24.8 µM (active) and 27.8 µM (active)
CC(=O)OCC(=O)[C@@]1(O)[C@H](C)C[C@H]2[C@@H]3CCC4=CC(=O)C=C[C@]4(C)[C@@]3(F)[C@@H](O)C[C@@]21C,Potency,[1],3.3 nM (active) and 12.9 nM (active)
C[C@]12C=CC(=O)C=C1CC[C@@H]1[C@@H]2[C@@H](O)C[C@@]2(C)[C@H]1CC[C@]2(O)C(=O)CO,Potency,[1],42.2 nM (active) and 209 nM (active)
CC(C)(C)CC(C)(C)c1ccc(OCCOCC[N+](C)(C)Cc2ccccc2)cc1,Potency,[6],1.19 µM (active) and 1.83 µM (active)
same,Potency,[1],944 nM (active) and 1.63 µM (active)
same,activity,[7],-13.4%
same,"activity change, negative = inhibition",[8],-8.7%
CCCCOc1cc(C(=O)NCCN(CC)CC)c2ccccc2n1,Potency,[1],23.7 µM (active)
